The text below walks through data of PubChem BioAssay (Tox21).

Structures are written as SMILES. Records with an inconclusive call do not appear. A call without a number means that no potency is given here. A number with no mark means an inactive call. Calls of active or inactive are those of the source. Calls follow the shape of the full dose curve.
Potency is read from the fitted curve at half-maximal effect.

The test in a line: qHTS assay to identify small molecule agonists of the hypoxia (HIF-1) signaling pathway - cell viability counter screen (AID 1224844). Also: nearly all actives have a fitted effect of over 50% in size. The conditions noted are these: HRE-bla ME-180 viability, CellTiter-Glo luminescence, 17 h; series mostly up to 76.8 µM. The text has this:
National Center for Advancing Translational Sciences [NCATS]
NIH Chemical Genomics Center [NCGC]
U.S. Environmental Protection Agency [EPA]
National Institutes of Environmental Health Sciences [NIEHS]
National Toxicology Program [NTP]
U.S. Food and Drug Administration [FDA]
Hypoxia-inducible factor-1 (HIF-1) is the major hypoxia-regulated transcription factor that controls cellular responses to low oxygen concentration. HIF-1 is composed of two subunits: hypoxia responsive HIF-1-alpha and constitutively expressed HIF-1-beta, which is also known as aryl hydrocarbon receptor nuclear translocator. During hypoxic conditions, HIF-1-alpha heterodimerizes with HIF-1-beta and translocates into the nucleus where the HIF-1 complex binds to the hypoxia-response element (HRE) and activates expression of target genes such as VEGF (vascular endothelial growth factor). The HIF-1 pathway is essential to normal growth and development, and is involved in the pathophysiology of cancer, inflammation, and ischemia.
Using a beta-lactamase reporter-gene under control of the hypoxia response element, a cell-based assay [CellSensor(TM) HRE-bla ME-180 from Life Technologies, Carlsbad, CA] was used to measure hypoxia-induced signaling. Tox21 10K library compounds were measured for their ability to induce the reporter gene activity. The cytotoxicity of the Tox21 compound library against HRE-bla ME-180 cell line was tested in parallel by measuring cell viability using CellTiter-Glo assay (Promega, Madison, WI) in the same assay wells.
Tox21 Assay Protocol Summary:
HRE-bla ME-180 cells were dispensed at 2,000 cells per well in 6 uL of assay medium containing 0.5% dialyzed FBS into black wall/clear-bottom 1536-well plates using a Multidrop Combi (Thermo Scientific, Waltham, MA) dispenser. After the assay plates were incubated at 37C and 5% CO2 for 5 hrs, 23 nL of compounds dissolved in DMSO, positive controls or DMSO only was transferred to each well of the assay plate using a Pintool station (Kalypsys, San Diego, CA). The assay plates were incubated at 37C and 5% CO2 for 17 hrs. One uL of LiveBLAzerTM B/G FRET substrate (CCF4-AM) (Life Technologies) was added to each well using a Flying Reagent Dispenser (FRD, Aurora Discovery, San Diego, CA). After 2 hr incubation at room temperature, fluorescence intensity (405 nm excitation, 460 nm and 530 nm emissions) was measured using an Envision plate reader (PerkinElmer, Shelton, CT). For cytotoxicity, 4 ul/well of CellTiter-Glo reagent was added into the assay plates using an FRD. After 30 min incubation at room temperature, the luminescence intensity was measured using a ViewLux plate reader (PerkinElmer).
As to `CC(=O)c1cc2ccccc2s1`, the Potency entry is “inactive”. Regarding `C1COC1`, the Potency result is “inactive”. The same measure, in the same setting: for `COc1ccccc1N1CCN(CCCCNC(=O)c2ccc(-c3ccc(C(C)=O)cc3)cc2)CC1` the value was “inactive”; for `CC(=O)OCCN(CCOC(C)=O)c1ccc(N=Nc2ccc([N+](=O)[O-])cc2C#N)cc1`, “inactive”; for `CC1CC(C)C(=O)C1=O` (stereo not given), “inactive”.

Turning to `Cc1cscn1`, the Potency entry was “inactive”.

Consider `C(=C\c1ccccc1)/c1ccccc1`, for which the Potency result is “inactive”.

For `Oc1cc2c(cc1O)[C@H]1c3ccc(O)c(O)c3OC[C@@]1(O)C2`, the Potency result was “inactive”. In the case of `CCCCN(CCN(CCCC)C(=O)N1CCOCC1)C(=O)N1CCOCC1`, the Potency result is “inactive”. On to `Cc1cc(=O)c2c(O)c3c(O)cc(=O)c4c3c3c(cc(O)c1c23)C(C)(C)C=4O`, for which the activity change, negative = cytotoxicity was 15.9% [at 15.8 µM]. With `CCOc1ccccc1O[C@H](c1ccccc1)[C@H]1CNCCO1`, the Potency result was “inactive”. Same read-out and setting: next, `COc1cc(C(=O)NC2CCN(C)CC2)ccc1Nc1ncc2c(n1)N(C1CCCC1)CC(F)(F)C(=O)N2C`: 20 µM (active). Regarding `O=C(/C=C/c1ccc(O)c(O)c1)O[C@@H]1C[C@@](OC(=O)/C=C/c2ccc(O)c(O)c2)(C(=O)O)C[C@@H](O)[C@@H]1O`, the Potency entry was “inactive”. Still for that read-out and setting: for `CCCCCCCC/C=C\CCCCCCCCO` the value was “inactive”; for `NC(=O)c1ccncc1`, “inactive”. The same measure, in the same setting: next, `COC(=O)c1nc(Cl)c(Cl)nc1N`: 13.4 µM (active). As for `Brc1cc(Br)c(Oc2cc(Br)c(Br)cc2Br)cc1Br`, the Potency is 21.3 µM (active). As for `OC1(c2ccccc2)CCNCC1`, the Potency entry is “inactive”. Still for that read-out and setting: next, `C=CC(=O)OCC1CC2CC1C1CCC(COC(=O)C=C)C21` (stereo not given): “inactive”; `CC1(C)S[C@@H]2[C@H](NC(=O)C(c3ccccc3)S(=O)(=O)O)C(=O)N2[C@H]1C(=O)O` (stereo not given in full): “inactive”; `CCCCC(CC)CN` (stereo not given): “inactive”. Turning to `COC(=O)CS`, the Potency entry is “inactive”. Same read-out and setting: for `CCCCCC[C@@H](O)C/C=C\CCCCCCCC(=O)O` the value was “inactive”; for `O=C(Cn1ccnc1[N+](=O)[O-])NCCO`, “inactive”; for `CC(=O)OCC(=O)NCCCOc1cccc(CN2CCCCC2)c1`, “inactive”. Still for that read-out and setting: next, `CN1CCCN=C1COC(=O)C(O)(c1ccccc1)C1CCCCC1` (stereo not given): “inactive”; `OCCN1CCN(CCCN2c3ccccc3Sc3ccc(Cl)cc32)CC1`: 15.1 µM (active).

Regarding `O=[N+]([O-])c1ccc(Nc2ccc(Nc3ccccc3)c(S(=O)(=O)O)c2)c([N+](=O)[O-])c1`, the Potency result was “inactive”. The same measure, in the same setting: for `CC(=O)NC1(c2cccc(F)c2)CCN(CC[C@@]2(c3ccc(Cl)c(Cl)c3)CN(c3ccccc3)C(=O)CO2)CC1` the value was 39 µM (active); for `CCCCCCC(C)(C)C(=O)O`, “inactive”. As for `CC(=O)Nc1ccc(C)cc1C`, the Potency result is “inactive”.

As to `O=C(O)C[C@H](NC(=O)OCc1ccccc1)C(=O)O`, the Potency result was “inactive”.

With `CCC1NC(=O)c2cc(S(N)(=O)=O)c(Cl)cc2N1` (stereo not given), the Potency result was “inactive”. On the same count and under the same terms, next, `OCCOCC#CCOCCO`: “inactive”; `C[C@@H](O[C@H]1OCCN(Cc2n[nH]c(=O)[nH]2)[C@H]1c1ccc(F)cc1)c1cc(C(F)(F)F)cc(C(F)(F)F)c1`: 21.3 µM (active); `CC(C)(C)C(=O)C(=O)O`: “inactive”. On the same count and under the same terms, for `Oc1c(I)cc(I)c2cccnc12` the value was “inactive”; for `CC1=C(CC=O)C(C)(C)CCC1`, “inactive”; for `Cc1ccccc1S`, “inactive”.

On to `C=C(C)C(=O)OCCOCCOC(=O)C(=C)C`, for which the Potency result was “inactive”.
